# Experimental data taken from PubChem BioAssay (Tox21).
# Several values for one entry are separate records, joined by “and”; a condition that tells them apart may be missing. Equal entries are not always repeated. Results filed as inconclusive are left out. A call without a number means that no potency is given here. Some structures have more than one record in an assay (separate samples or runs), and their calls can disagree. Activity calls are given as the source filed them. Unless noted, the call rests on the fitted dose curve; in most records, active means well fitted curve in the direction sought with a large enough effect in the repeat runs; inconclusive means weak or mixed curves; inactive means no such curve, though single readings can be large; an effect the other way counts as inactive or inconclusive.
# What was measured:
# [1] = qHTS assay to identify small molecule antagonists of the glucocorticoid receptor (GR) signaling pathway - cell viability counter screen (AID 720693); further: nearly all actives have a fitted effect of over 55% in size; further: potency means the concentration at half of the fitted maximal effect
# [2] = qHTS assay for identifying genotoxic compounds that show differential cytotoxicity against isogenic chicken DT40 cell lines with known DNA damage response pathways - wild type cell line (AID 743012); further: nearly all actives have a fitted effect of over 60% in size; further: potency means the concentration at half of the fitted maximal effect
# Method in brief: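 Wild-type DT40 cells (300/well) exposed to compounds for 40 hours at 37 C/5% CO2. Viability read by CellTiter-Glo luminescence after 30 min at room temperature.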
# [3] = qHTS assay for identifying genotoxic compounds that show differential cytotoxicity against isogenic chicken DT40 cell lines with known DNA damage response pathways - Rev3 mutant cell line (AID 743014); further: nearly all actives have a fitted effect of over 55% in size; further: potency means the concentration at half of the fitted maximal effect
# [4] = qHTS assay for identifying genotoxic compounds that show differential cytotoxicity against isogenic chicken DT40 cell lines with known DNA damage response pathways - Rad54/Ku70 mutant cell line (AID 743015); further: nearly all actives have a fitted effect of over 60% in size; further: potency means the concentration at half of the fitted maximal effect
# [5] = qHTS assay to identify small molecule antagonists of the androgen receptor (AR) signaling pathway - cell viability counter screen (AID 743033; further: nearly all actives have a fitted effect of over 45% in size; further: potency means the concentration at half of the fitted maximal effect)
# [6] = qHTS assay to identify small molecule antagonists of the androgen receptor (AR) signaling pathway using the MDA cell line - cell viability counter screen (AID 743041; further: nearly all actives have a fitted effect of over 45% in size; further: potency means the concentration at half of the fitted maximal effect)
# Method in brief: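 MDA-kb2 AR-luc human breast carcinoma cells (MMTV-luciferase, AR/GR responsive) were treated with compounds plus R1881 agonist for 16 h at 37 °C. Viability was read as CellTiter-Fluor fluorescence in the same wells as the reporter assay.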
# [7] = qHTS assay to identify small molecule antagonists of the thyroid receptor (TR) signaling pathway - cell viability counter screen (AID 743064); further: nearly all actives have a fitted effect of over 50% in size; further: potency means the concentration at half of the fitted maximal effect
# Method in brief: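 Fluorescence from CellTiter-Fluor, added after 23.5 h exposure at 37 °C, reported viability of GH3.TRE-Luc cells co-treated with compound and 1 nM T3. Measured in the same wells as the luciferase TR readout.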
# [8] = qHTS assay to identify small molecule antagonists of the thyroid receptor (TR) signaling pathway (AID 743065); further: nearly all actives have a fitted effect of over 55% in size; further: potency means the concentration at half of the fitted maximal effect
# Method in brief: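 GH3.TRE-Luc rat pituitary cells carrying two TR response elements driving luciferase were plated for 4 h, given compound plus 1 nM T3 (final), and incubated 23.5 h at 37 C. ONE-Glo luminescence measured reporter inhibition; CellTiter-Fluor fluorescence tracked cytotoxicity.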
# [9] = tested on: thyroid hormone receptor (rat, GH3 cells); test: qHTS assay to identify small molecule agonists of the thyroid receptor (TR) signaling pathway (AID 743066; calls by dose curve)
# [10] = molecular target: Estrogen receptor (Homo sapiens) (UniProt P03372); test: qHTS assay to identify small molecule antagonists of the estrogen receptor alpha (ER-alpha) signaling pathway (AID 743069; active means well fitted curve in the direction sought with a large enough effect in the signal ratio in the repeat runs, not every such curve was filed as active; the % refers to the signal ratio)
# Method in brief: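 HEK293 cells stably carrying an ER-alpha-UAS-bla beta-lactamase reporter were pre-cultured overnight in 2% charcoal-stripped FBS medium. Test compounds in DMSO were added together with 17beta-estradiol for 18 hr at 37C. Read-out was fluorescence after 2 hr with LiveBLAzer B/G FRET substrate at room temperature.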
# [11] = qHTS assay to identify small molecule antagonists of the estrogen receptor alpha (ER-alpha) signaling pathway - cell viability counter screen (AID 743074; calls by dose curve; further: nearly all actives have a fitted effect of over 45% in size; further: potency means the concentration at half of the fitted maximal effect)
# [12] = molecular target: Estrogen receptor (Homo sapiens) (UniProt P03372); test: qHTS assay to identify small molecule agonists of the estrogen receptor alpha (ER-alpha) signaling pathway using the BG1 cell line (AID 743079); details: BG1Luc4E2 cells, ERE-luciferase agonist, 22 h; activation: at 70.3 µM (top of the series); further: nearly all actives have a fitted effect of over 20% in size; further: potency means the concentration at half of the fitted maximal effect
# [13] = qHTS assay to identify small molecule antagonists of the estrogen receptor alpha (ER-alpha) signaling pathway using the BG1 cell line (AID 743080; calls by dose curve;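 further: BG1 cells stimulated with 17beta-estradiol alongside compound; nearly all actives have a fitted effect of over 25% in size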)
# Method in brief: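 Luminescence from a 4×ERE-luciferase reporter in BG1-Luc-4E2 cells served as read-out. Cells, pre-cultured 5 days in stripped-serum phenol-red-free medium, were exposed to compound with 17beta-estradiol co-stimulation for 21.5 h at 37 C.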
# [14] = qHTS assay to identify small molecule antagonists of the estrogen receptor alpha (ER-alpha) signaling pathway using the BG1 cell line - cell viability counter screen (AID 743081);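 further: compound given together with 17beta-estradiol as the ER stimulus; nearly all actives have a fitted effect of over 45% in size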
# Aromatase (Homo sapiens) = Aromatase (Homo sapiens) (UniProt P11511); test: qHTS assay to identify aromatase inhibitors (AID 743083); further: nearly all actives have a fitted effect of over 55% in size; further: potency means the concentration at half of the fitted maximal effect
# [15] = molecular target: Estrogen receptor (Homo sapiens) (UniProt P03372); test: qHTS assay to identify small molecule agonists of the estrogen receptor alpha (ER-alpha) signaling pathway (AID 743075; calls by dose curve)
# [16] = molecular target: Androgen receptor (Homo sapiens) (UniProt P10275); test: qHTS assay to identify small molecule antagonists of the androgen receptor (AR) signaling pathway (AID 743035; active means well fitted inhibition curve with a large enough effect in the signal ratio in the repeat runs, not every such curve was filed as active; the % refers to the signal ratio; further: potency means the concentration at half of the fitted maximal effect)
# Method in brief: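 HEK293 cells stably carrying UAS-beta-lactamase reporter, 2,000/well, given compounds plus R1881 agonist and incubated 16 h at 37C. LiveBLAzer B/G FRET substrate then added for 2 h at room temperature before fluorescence reading.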
# [17] = molecular target: Androgen receptor (Homo sapiens) (UniProt P10275); test: qHTS assay to identify small molecule antagonists of the androgen receptor (AR) signaling pathway using the MDA cell line (AID 743042)
# Method in brief: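 MDA-kb2 cells (human breast carcinoma, stably carrying an MMTV-luciferase reporter responsive to AR and GR) were plated at 3,000 cells/well and preincubated 5 hr at 37C, then given compound plus R1881 agonist for 16 h. ONE-Glo luminescence was read.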
# [18] = molecular target: Androgen receptor (Homo sapiens) (UniProt P10275); test: qHTS assay to identify small molecule agonists of the androgen receptor (AR) signaling pathway (AID 743036; active means well fitted activation curve with a large enough effect in the signal ratio in the repeat runs, with a control signal flat, not every such curve was filed as active; the % refers to the signal ratio)
# Method in brief: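 Fluorescence from a beta-lactamase FRET substrate served as read-out in AR-UAS-bla GripTite HEK293 cells. Cells were treated with DMSO-dissolved compounds for 16 h at 37C, then with LiveBLAzer B/G substrate for 2 h at room temperature.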
# Estrogen receptor (Homo sapiens), sequence (P03372 whole entry, looked up): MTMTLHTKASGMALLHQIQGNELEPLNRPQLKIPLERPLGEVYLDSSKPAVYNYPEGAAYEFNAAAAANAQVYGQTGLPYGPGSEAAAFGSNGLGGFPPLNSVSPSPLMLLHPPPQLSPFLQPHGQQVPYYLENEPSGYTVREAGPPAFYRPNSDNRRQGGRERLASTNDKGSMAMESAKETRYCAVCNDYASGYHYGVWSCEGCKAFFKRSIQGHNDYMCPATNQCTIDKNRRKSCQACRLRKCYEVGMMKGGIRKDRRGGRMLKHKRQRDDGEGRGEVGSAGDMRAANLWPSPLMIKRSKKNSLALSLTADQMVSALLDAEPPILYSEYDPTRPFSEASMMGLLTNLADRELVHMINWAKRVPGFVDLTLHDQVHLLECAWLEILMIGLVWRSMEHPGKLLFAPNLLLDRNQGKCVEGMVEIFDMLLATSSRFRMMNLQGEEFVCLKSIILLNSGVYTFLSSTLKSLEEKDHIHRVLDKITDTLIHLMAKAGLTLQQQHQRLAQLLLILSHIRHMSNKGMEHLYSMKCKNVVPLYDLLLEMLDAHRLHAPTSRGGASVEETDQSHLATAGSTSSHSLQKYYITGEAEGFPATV
# Androgen receptor (Homo sapiens), sequence (P10275 whole entry, looked up): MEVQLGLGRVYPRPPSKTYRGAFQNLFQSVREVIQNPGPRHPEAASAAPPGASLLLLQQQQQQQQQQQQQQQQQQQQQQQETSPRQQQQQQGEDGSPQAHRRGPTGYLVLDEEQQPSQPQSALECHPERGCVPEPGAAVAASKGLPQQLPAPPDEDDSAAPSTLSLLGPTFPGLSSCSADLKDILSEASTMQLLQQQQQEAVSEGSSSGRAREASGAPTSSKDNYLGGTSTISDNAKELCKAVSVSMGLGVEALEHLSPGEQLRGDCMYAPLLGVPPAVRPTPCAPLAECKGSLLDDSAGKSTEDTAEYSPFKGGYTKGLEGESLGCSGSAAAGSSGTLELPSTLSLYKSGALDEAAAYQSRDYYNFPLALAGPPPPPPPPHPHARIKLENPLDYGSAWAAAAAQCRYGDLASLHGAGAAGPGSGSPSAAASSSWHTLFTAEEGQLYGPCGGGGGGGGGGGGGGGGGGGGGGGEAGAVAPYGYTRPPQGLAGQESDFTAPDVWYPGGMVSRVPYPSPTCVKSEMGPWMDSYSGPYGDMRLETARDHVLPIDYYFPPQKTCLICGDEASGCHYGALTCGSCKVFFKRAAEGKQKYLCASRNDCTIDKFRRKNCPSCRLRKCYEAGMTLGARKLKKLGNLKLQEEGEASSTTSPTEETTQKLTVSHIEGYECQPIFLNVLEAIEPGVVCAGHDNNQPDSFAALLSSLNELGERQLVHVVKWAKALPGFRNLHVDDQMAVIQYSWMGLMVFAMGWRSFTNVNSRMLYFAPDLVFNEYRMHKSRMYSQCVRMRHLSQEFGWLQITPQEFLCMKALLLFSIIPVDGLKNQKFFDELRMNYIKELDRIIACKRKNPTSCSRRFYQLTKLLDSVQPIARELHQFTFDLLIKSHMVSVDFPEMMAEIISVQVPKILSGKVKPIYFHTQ
# Aromatase (Homo sapiens), sequence (P11511 whole entry, looked up): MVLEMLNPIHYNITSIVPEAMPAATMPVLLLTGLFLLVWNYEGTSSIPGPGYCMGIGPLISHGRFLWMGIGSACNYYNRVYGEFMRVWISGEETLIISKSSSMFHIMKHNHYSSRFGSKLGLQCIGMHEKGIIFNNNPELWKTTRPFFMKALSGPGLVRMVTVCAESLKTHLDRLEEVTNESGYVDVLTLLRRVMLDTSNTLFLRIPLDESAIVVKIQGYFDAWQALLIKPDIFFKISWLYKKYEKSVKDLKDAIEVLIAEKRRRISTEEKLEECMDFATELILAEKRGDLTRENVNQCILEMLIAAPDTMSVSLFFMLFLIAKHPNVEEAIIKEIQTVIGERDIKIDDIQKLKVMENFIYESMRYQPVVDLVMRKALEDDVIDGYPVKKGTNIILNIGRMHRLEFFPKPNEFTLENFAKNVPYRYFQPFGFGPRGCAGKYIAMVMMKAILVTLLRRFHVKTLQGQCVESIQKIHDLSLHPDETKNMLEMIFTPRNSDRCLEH
Structure (SMILES),Potency [1],Potency [2],Potency [3],Potency [4],Potency [5],Potency [6],Potency [7],Potency [8],Potency [9],Potency [10],Potency [11],Potency [12],Potency [13],Potency [14],Potency (Aromatase (Homo sapiens)),Potency [15],Potency [16],Potency [17],outcome [18]
CC(C)[C@@H](Nc1ccc(C(F)(F)F)cc1Cl)C(=O)OC(C#N)c1cccc(Oc2ccccc2)c1 (some centres not stated),inactive,inactive,inactive,inactive,inactive,inactive,inactive,inactive,inactive,inactive,inactive,inactive,inactive,inactive,inactive,,,,
COc1cnc(OC)n2nc(NS(=O)(=O)c3c(OCC(F)F)cccc3C(F)(F)F)nc12,inactive,inactive,inactive,inactive,inactive,inactive,inactive,inactive,inactive,inactive,inactive,inactive,inactive,inactive,inactive,inactive,,,
O=C1C2(Cl)C3(Cl)C4(Cl)C(Cl)(Cl)C5(Cl)C3(Cl)C1(Cl)C5(Cl)C24Cl (configuration not stated),24.1 µM (active),30.1 µM (active) and 29.3 µM (active),13.5 µM (active) and 32.9 µM (active),19 µM (active) and 26.1 µM (active),38.3 µM (active) and 46.9 µM (active),,9.53 µM (active) and 13.1 µM (active),9.53 µM (active) and 11.7 µM (active),inactive,,54 µM (active),,,inactive,26.9 µM (active) and 52.2 µM (active),,23.5 µM (active),60.1 µM (active),
CC(C)C(Nc1ccc(C(F)(F)F)cc1Cl)C(=O)OC(C#N)c1cccc(Oc2ccccc2)c1 (configuration not stated),inactive,inactive,inactive,inactive,inactive,inactive,inactive,inactive,inactive,inactive,inactive,inactive,inactive,inactive,inactive,,,,
[O]=[Cr][O][Cr]=[O],inactive,inactive,inactive,inactive,inactive,inactive,inactive,,inactive,inactive,inactive,inactive,inactive,inactive,inactive,inactive,,,
COc1ccc(Cc2nccc3cc(OC)c(OC)cc23)cc1OC,inactive,4.03 µM (active),9.02 µM (active),7.17 µM (active),inactive,,inactive,,inactive,,inactive,,,inactive,inactive,,,9.02 µM (active),inactive
COc1c2c(cc3c1OCO3)CCN(C)C2,inactive,inactive,inactive,inactive,inactive,inactive,inactive,,inactive,inactive,inactive,inactive,,,inactive,inactive,,,
CNC(=O)/C=C(\C)OP(=O)(OC)OC,inactive,inactive,inactive,inactive,inactive,inactive,,inactive,inactive,inactive,inactive,inactive,inactive,inactive,inactive,inactive,,,
CCC[CH2][Sn]([CH2]CCC)([CH2]CCC)[CH2]CCC,54.9 µM (active),7.7 µM (active),21.7 µM (active),8.63 µM (active),43.6 µM (active),61.1 µM (active),,19.3 µM (active),,,,,,,inactive,,,,
CCC(C)Nc1c([N+](=O)[O-])cc(C(C)(C)C)cc1[N+](=O)[O-] (configuration not stated),inactive,inactive,inactive,inactive,inactive,inactive,,,,inactive,inactive,61.1 µM (active),,inactive,inactive,inactive,,,
C[N+]1(C)[C@@H]2CC[C@H]1CC(OC(=O)C(CO)c1ccccc1)C2 (some centres not stated),inactive,inactive,inactive,inactive,inactive,inactive,inactive,,inactive,,inactive,,inactive,inactive,inactive,,,,
COc1nc(C)nc(NC(=O)NS(=O)(=O)c2ccccc2Cl)n1,inactive,inactive,inactive,inactive,inactive,inactive,,inactive,inactive,inactive,inactive,,inactive,inactive,inactive,,,,
CCOC(=O)CCN(SN(C)C(=O)Oc1cccc2c1OC(C)(C)C2)C(C)C,inactive,17.2 µM (active),24.3 µM (active),21.7 µM (active),inactive,inactive,,inactive,,,inactive,inactive,,inactive,inactive,inactive,,,
COC(=O)/C=C(\C)OP(=O)(OC)OC,inactive,inactive,24.3 µM (active),inactive,inactive,inactive,,inactive,inactive,inactive,inactive,,inactive,inactive,,,,,
COC(=O)c1cc(Oc2ccc(Cl)cc2Cl)ccc1[N+](=O)[O-],inactive,9.69 µM (active),12.2 µM (active),24.3 µM (active),inactive,inactive,,61.1 µM (active),inactive,,inactive,,,inactive,,,,,
[C-]1=CC=CC1.[Cl][Zr+2][Cl].c1cc[cH-]c1,inactive,inactive,inactive,inactive,inactive,inactive,,inactive,inactive,,inactive,,,inactive,,,,,
ClC1=C(Cl)[C@]2(Cl)[C@@H]3[C@H]4C[C@H]([C@@H]5O[C@H]45)[C@@H]3[C@@]1(Cl)C2(Cl)Cl,inactive,29.8 µM (active) and 27.3 µM (active),9.68 µM (active),17.2 µM (active),inactive,inactive,,,inactive,inactive,inactive,inactive,,inactive,inactive,inactive,,,
CCc1cccc(C)c1N(C(=O)CCl)[C@@H](C)COC,inactive,13.7 µM (active),19.3 µM (active),30.6 µM (active),inactive,inactive,inactive,,,,inactive,,,inactive,,,,,

Structure (SMILES),Potency [1],Potency [2],Potency [3],Potency [4],Potency [5],Potency [6],Potency [7],Potency [8],Potency [9],Potency [10],Potency [11],Potency [12],Potency [13],Potency [14],Potency (Aromatase (Homo sapiens)),Potency [15],Potency [16],Potency [17],outcome [18]
CCOP(=O)(Sc1ccccc1)Sc1ccccc1,inactive,24.3 µM (active),inactive,inactive,inactive,inactive,inactive,,,,inactive,,,inactive,,inactive,,,
CCC(C)Br (configuration not stated),inactive,inactive,inactive,inactive,inactive,inactive,,inactive,inactive,,inactive,,,inactive,inactive,,,,
C=CC(=C)C,inactive,27.3 µM (active),21.7 µM (active),24.3 µM (active),inactive,,inactive,inactive,inactive,inactive,inactive,,,inactive,inactive,inactive,,,
CN1[C@@H]2CC[C@H]1CC(O)C2 (some centres not stated),inactive,inactive,inactive,inactive,inactive,inactive,,inactive,inactive,inactive,inactive,inactive,,inactive,inactive,inactive,,,
[Cl-].[Cl-].[Cl-].[Yb+3],inactive,inactive,inactive,inactive,inactive,inactive,,inactive,inactive,,inactive,,,inactive,inactive,,,,
CN=C=O,inactive,inactive,inactive,inactive,inactive,inactive,,,inactive,,inactive,,,inactive,inactive,,,,
CC(=O)[O-].CC(=O)[O-].[Co+2],inactive,inactive,inactive,inactive,inactive,inactive,,,inactive,,inactive,,,inactive,inactive,,,,
Brc1ccc(Oc2ccc(Br)cc2Br)c(Br)c1,inactive,inactive,inactive,inactive,inactive,inactive,,,inactive,,inactive,19.4 µM (active),,inactive,inactive,inactive,,,
Clc1cc(Cl)c(-c2cc(Cl)c(Cl)cc2Cl)cc1Cl,inactive,inactive,inactive,inactive,inactive,inactive,,,inactive,,inactive,,,inactive,inactive,,,,
CCCCN(CCCC)C(=S)[S-].CCCCN(CCCC)C(=S)[S-].[Ni+2],inactive,inactive,inactive,inactive,inactive,inactive,inactive,,inactive,inactive,inactive,,inactive,inactive,inactive,inactive,,,
C#CCO,inactive,inactive,inactive,inactive,inactive,inactive,,,,inactive,inactive,inactive,inactive,inactive,inactive,inactive,,,
C#CC1(O)CCCCC1,inactive,inactive,inactive,inactive,inactive,inactive,inactive,,inactive,,inactive,,,inactive,inactive,,,,
CCN(CC)C(=O)N[C@@H]1C=C2c3cccc4[nH]cc(c34)C[C@@H]2N(C)C1,inactive,7.5 µM (active),26.6 µM (active),16.8 µM (active),inactive,inactive,,,inactive,inactive,inactive,inactive,,inactive,,inactive,,,
CC(C)N(C(=O)SC/C(Cl)=C/Cl)C(C)C,inactive,inactive,inactive,inactive,inactive,inactive,,,inactive,inactive,,inactive,,inactive,,,,,
CCn1cc[n+](C)c1 (tested in a mixture with another compound),inactive,inactive,inactive,inactive,inactive,inactive,inactive,,inactive,,inactive,,,inactive,,,,,
CC(C)Br,inactive,inactive,inactive,inactive,inactive,inactive,,inactive,inactive,inactive,inactive,inactive,,inactive,inactive,inactive,,,
Clc1ccc(C2(Cn3cncn3)OCCO2)c(Cl)c1,inactive,61.1 µM (active),30.6 µM (active),inactive and 61.1 µM (active),inactive,inactive,,,,inactive,inactive,inactive,inactive,inactive,inactive,inactive,,,
O=[N+]([O-])c1ccccc1-c1ccccc1,inactive,inactive,inactive,inactive,inactive,inactive,,inactive,inactive,inactive,inactive,,inactive,inactive,inactive,inactive,,,
